Shn3 3UTR inh – Schnurri-3 reporter inhibition in Clone20 osteoblasts; 360,000 compounds, 0.52% hits; AID 588674; inhibition, % at 12.5 µM; Clone20 osteoblast Shn3 3'UTR firefly luciferase, 24 h;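 active means mean inhibition of at least 75% with every replicate also reaching 75%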;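 further: 0% = median of neutral control wells and 100% = pilot-screen positive control compound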
Gli-Sufu block – antagonists of Gli-Sufu signaling | Sufu-KO-LIGHT fibroblasts, Gli luciferase reporter luminescence | inhibition, % at 5 µM | 340,000 compounds, 0.74% hits;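 active means inhibition above about 55%, limit read from the data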;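 further: 0% = DMSO-treated cells and 100% = wells with medium but no cells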
SRC3 inh – inhibitors of human steroid receptor coactivator 3 (SRC3). 360,000 compounds, 0.17% hits. Q9Y6Q9. inhibition, % at 3.6 µM. AID 588352. HEK293 GAL4-SRC3 luciferase reporter, luminescence;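 active means inhibition above a per-campaign cutoff, the mean of all compounds plus 3 SD, cut at about 60% in these data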;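 further: 0% = DMSO-treated cells and 100% = gossypol-treated cells at 36 µM; higher means less SRC3-driven luciferase light from the GAL4 reporter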
SRC1 inh – inhibits human SRC1 coactivator. HEK293 GAL4-SRC1 luciferase reporter, luminescence. inhibition, % at 3.6 µM. 360,000 compounds, 0.12% hits. AID 588354;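 active means inhibition above the campaign mean plus 3 SD, with each screening campaign given its own cutoff, cut at about 60% in these data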;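 further: 0% = DMSO treated cells and 100% = gossypol at 36 µM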
NCOA2 inhibitor – human SRC2 (NCOA2) inhibition. 370,000 compounds, 0.17% hits. Q15596. HEK293 GAL4-SRC2 luciferase reporter, luminescence. inhibition, % at 9 µM;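 active means inhibition above the mean inhibition of all tested compounds plus 3 SD, set per campaign, cut at about 52% in these data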;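 further: 0% = DMSO treated cells and 100% = cells given Gossypol at 36 µM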
NR5A2 inv ag – inverse agonists of human LRH-1 (NR5A2); 360,000 compounds, 0.13% hits; O00482; AID 602396; HEK293T StAR-luciferase reporter, LRH-1 transfected, 24 h; inhibition, % at 3.6 µM;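 active means inhibition above the mean inhibition of all tested compounds plus 3 SD, cut at about 73% in these data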;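 further: 0% = DMSO wells and 100% = reporter-only cells lacking LRH-1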
Target sequence (O00482 whole entry, looked up): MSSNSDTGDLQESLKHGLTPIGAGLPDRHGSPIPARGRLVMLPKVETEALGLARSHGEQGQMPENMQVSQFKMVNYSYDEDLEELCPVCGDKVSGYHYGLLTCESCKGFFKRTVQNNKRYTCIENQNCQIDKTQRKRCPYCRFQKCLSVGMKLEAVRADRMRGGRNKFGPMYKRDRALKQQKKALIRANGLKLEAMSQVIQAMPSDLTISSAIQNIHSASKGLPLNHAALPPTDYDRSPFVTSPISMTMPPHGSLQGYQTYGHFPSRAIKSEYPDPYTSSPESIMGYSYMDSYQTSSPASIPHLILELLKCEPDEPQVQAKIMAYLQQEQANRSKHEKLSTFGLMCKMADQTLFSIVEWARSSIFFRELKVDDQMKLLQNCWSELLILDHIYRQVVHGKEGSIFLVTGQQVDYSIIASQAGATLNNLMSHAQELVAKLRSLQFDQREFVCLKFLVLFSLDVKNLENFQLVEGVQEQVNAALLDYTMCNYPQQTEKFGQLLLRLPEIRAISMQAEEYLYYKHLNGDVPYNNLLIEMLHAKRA
* hit, by the source's call; ? = inconclusive; · = not tested or not shown. A selection: hits, their analogues and other compounds. The true share with any hit is near 1.1%.

SMILES	Shn3 3UTR inh	Gli-Sufu block	SRC3 inh	SRC1 inh	NCOA2 inhibitor	NR5A2 inv ag
CCOC(=O)[C@]12CCCC=C1N(Cc1ccc(OC)cc1)C(=O)[C@@H]2CC(=O)NCc1cccc(C(F)(F)F)c1	·	·	·	·	-1	·
OC(CNCC1CCCO1)Cn1c2ccc(Cl)cc2c2cc(Cl)ccc21 (stereo unspecified)	-16	-1	1	-24	-5	-18
Cc1ccn2cc(-c3ccc(O)c(O)c3)nc2c1	87*	-24	-123	-179	-36	-150
O=C(Nc1sc2c(c1C(=O)NCCCO)CCCC2)c1ccccc1	5	8	6	86*	-27	11
N#C/C(=C/c1ccc(N2CCCCC2)o1)c1cccc(F)c1	60	-18	-77	-85	-18	-3
O=S1(=O)c2c(NCc3ccco3)cccc2Oc2ccccc2CN1Cc1cn(Cc2ccc(F)cc2)nn1	·	·	·	·	0	·
COCCN1Cc2cccc(C(=O)Nc3ccc(C)cc3)c2C1=O	-20	15	13	-20	-20	-5
COC(=O)c1cc(O)cc(OC)c1Oc1cc(C)cc(O)c1C(=O)O	56	-8	68*	58	-18	59
CNc1cc(-c2ccc(OC)c(OC)c2)ncn1	-78	·	-104	-49	-99	-72
CC1=NN(c2ccc(C)c(C)c2)C(=O)/C1=C\C=C\c1ccc([N+](=O)[O-])o1	95*	1	6	-14	-10	2
C=CCN1C(C(=O)OC)CN(Cc2cn(Cc3ccc(Cl)cc3)nn2)CCS1(=O)=O (stereo unspecified)	·	·	·	·	6	·
Oc1c(CN2CCN(c3ccccc3)CC2)cc(Br)c2cccnc12	92*	52	-7	4	-4	5
CC(=O)Nc1ccc(Sc2ccc([N+](=O)[O-])o2)cc1	99*	1	-56	-85	-13	-86
CC(C)CNc1cccc2c1S(=O)(=O)N(Cc1cn(Cc3cccc(C(F)(F)F)c3)nn1)Cc1ccccc1O2	·	·	·	·	20	·
Cc1cc(Cl)c(S(=O)(=O)N2CCSCC2)cc1OCC(=O)NC1CCCCC1	88*	26	16	7	5	2
Cc1cc([N+](=O)[O-])nn1CCCC(=O)Nc1ccc(Cl)cc1Cl	-18	8	9	62*	-11	1
O=Cc1ccc(O)c2ncccc12	70	64*	-8	13	·	11
O=C(Nc1ccc(OC(F)(F)F)cc1)Nc1c(-c2ccccc2)nc2ncccn12	·	·	·	·	12	·
O=C(NCc1ccc(Cl)cc1)C1CCCN(c2ncccn2)C1 (stereo unspecified)	·	·	·	·	6	·
COC(=O)[C@@H]1N=C(c2ccc(OC)cc2)O[C@]12C(=O)N(Cc1cn(-c3ccccc3)nn1)c1cccc(Cl)c12	·	·	·	·	1	·
COc1ccc(-c2csc(NC(=O)c3ccccc3NS(=O)(=O)c3ccc(F)c(F)c3)n2)cc1	79	75*	79*	64*	0	87*
O=C(Cc1ccc(Cl)c(Cl)c1)Nc1ccc(S(=O)(=O)Nc2ccon2)cc1	·	·	·	·	-5	·
COc1ccc(/C=C2/CSC/C(=C/c3ccc(OC)c(OC)c3)C2=O)cc1OC	98*	-6	-5	-23	-10	64
O=C(NNC(=O)c1cccnc1SCc1cccc([N+](=O)[O-])c1)c1ccccn1	96*	45	41	22	22	28
CCOc1ccc(CNC(=O)CCCn2ccc3cc(S(=O)(=O)N4CCCC4)ccc32)cc1	22	19	0	3	14	25
SMILES	Shn3 3UTR inh	Gli-Sufu block	SRC3 inh	SRC1 inh	NCOA2 inhibitor	NR5A2 inv ag
COc1cccc(/C=N/NC(=O)c2c(C)nc3ccc(Br)cn23)c1O	?	88*	79*	78*	·	99*
O=C1N(c2ccccc2)C[C@@H]2C[C@@H](c3cccs3)N3CCC[C@@]123	48	8	24	-68	-24	13
COC(=O)c1cc2c(c3c4cc(C)ccc4n(C(=O)c4ccccc4)c13)C(=O)N(Cc1ccccc1)C2	·	·	·	·	15	·
COC(=O)[C@]12C[C@H](CC(=O)N3CCN(C(=O)c4ccco4)CC3)C(=O)N(CCc3ccc(OC)c(OC)c3)C1=C[C@H](C(C)C)O[C@@H]2C1CC1	·	·	·	·	-20	·
CCOC(=O)c1c(-c2ccccc2)oc2cc(CN(C)C)c(O)c(CN(C)C)c12	94*	-12	25	23	2	21
CN(Cc1ccccc1)C(=O)OCc1cn(Cc2ccc(F)c(F)c2)nn1	·	·	·	·	-5	·
